In PubChem BioAssay (NCI):
Compounds without any hit were thinned out: in the full panel of roughly 83,000, 20% have a hit.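 Note: values are percent growth. 100 is the growth of untreated cells, values between 100 and 0 indicate rising inhibition; between -100 and 0 indicates cell death.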 Active and inactive are the calls of the source. The calls were made as follows: active = growth percent below 10; inactive = the rest.

Columns and labels:
Assay in all cases: NCI-60 one-dose screen, 48 h (100 = growth as untreated, 0 = no growth, -100 = all killed)
Conditions in all cases: 10 µM unless noted
SK-MEL-2 melanoma = test system: SK-MEL-2 melanoma
EKVX NSCLC = test system: EKVX NSCLC
SN12C renal = test system: SN12C renal
UO-31 renal = test system: UO-31 renal
TK-10 renal = test system: TK-10 renal
ACHN renal = test system: ACHN renal
CAKI-1 renal = test system: CAKI-1 renal
A498 renal = test system: A498 renal
CCRF-CEM leukemia = test system: CCRF-CEM leukemia
MOLT-4 leukemia = test system: MOLT-4 leukemia

Compound | growth (SK-MEL-2 melanoma) | growth (EKVX NSCLC) | growth (SN12C renal) | growth (UO-31 renal) | growth (TK-10 renal) | growth (ACHN renal) | growth (CAKI-1 renal) | growth (A498 renal) | growth (CCRF-CEM leukemia) | growth (MOLT-4 leukemia)
COc1ccc2c(c1)C(C)Cc1c(N(C)C)ncnc1N2C (stereo not given) | 32.9% (inactive) | 41.2% (inactive) | 43.6% (inactive) | 56.6% (inactive) | 29.9% (inactive) | 46.8% (inactive) | 37.6% (inactive) | 2.02% (active) | 18.6% (inactive) | 33.1% (inactive)
CCC#CC[C@H]1C/C=C2/C(=O)C=C[C@@H]2C/C=C\CCCC(=O)O1 | 8.9% (active) | 23.7% (inactive) | 0.755% (active) | -82.7% (active) | -1.68% (active) | -86.8% (active) | 18.2% (inactive) | 46.5% (inactive) | 9.12% (active) | 7.42% (active)
Nc1cc2c(cc1N)-c1cc(N)c(N)cc1C2 | 111% (inactive) | 89.2% (inactive) | 94.9% (inactive) | 53.9% (inactive) | 110% (inactive) | 96% (inactive) | 93.8% (inactive) | 63.5% (inactive) | 88.2% (inactive) | 92.3% (inactive)
CCNc1nc(N2CC(=O)Nc3cc(OC)ccc32)c2ccccc2n1 | 31.6% (inactive) | 12.8% (inactive) | 27% (inactive) | 15.6% (inactive) | 21.3% (inactive) | 8.34% (active) | 22.6% (inactive) | -11.4% (active) | 26.8% (inactive) | 24.8% (inactive)
C=CCc1cc(Cl)cc2c(OC(C)=O)c(C(C)=O)c(-c3ccccc3)nc12 | 112% (inactive) | 75.5% (inactive) | 99.5% (inactive) | 78.2% (inactive) | 114% (inactive) | 102% (inactive) | 87.5% (inactive) | 110% (inactive) | 104% (inactive) | 101% (inactive)
O=C(C[N+](=O)[O-])c1ccc(Cl)cc1 | 119% (inactive) | 107% (inactive) | 107% (inactive) | 90.3% (inactive) | 109% (inactive) | 111% (inactive) | 95.2% (inactive) | 108% (inactive) | 104% (inactive) | 106% (inactive)
C/C(=N\NC(=O)CC#N)c1cc2cc(Cl)ccc2o1 | 96.4% (inactive) | 33.6% (inactive) | 93.1% (inactive) | 108% (inactive) | 114% (inactive) | 96.1% (inactive) | 89.2% (inactive) | 111% (inactive) | 70.2% (inactive) | 87.4% (inactive)
Cc1ccc2nc(SCn3nnc4ccccc4c3=O)[nH]c2c1 | 69.5% (inactive) | 97.1% (inactive) | 108% (inactive) | 73.8% (inactive) | 196% (inactive) | 105% (inactive) | 93.5% (inactive) | 108% (inactive) | 102% (inactive) | 71.2% (inactive)
CC(=O)N1Cc2ccccc2C(C)Cc2cc(Cl)ccc21 (stereo not given) | 105% (inactive) | 94.5% (inactive) | 104% (inactive) | 97.8% (inactive) | 98.4% (inactive) | 109% (inactive) | 90% (inactive) | 75.7% (inactive) | 110% (inactive) | 97% (inactive)
O=C1CCCCN1CCCCC#Cc1ccccc1C#Cc1ccccn1 | 64.5% (inactive) | 106% (inactive) | 106% (inactive) | 42.2% (inactive) | 136% (inactive) | 86.4% (inactive) | 121% (inactive) | 114% (inactive) | 74% (inactive) | 94.9% (inactive)
COc1ccc(/C=C/C(=O)OCC(=O)NNC(=O)c2ccccc2)cc1OC | 68.6% (inactive) | 84.4% (inactive) | 101% (inactive) | 80.9% (inactive) | 121% (inactive) | 90.2% (inactive) | 83.5% (inactive) | 93% (inactive) | 93.8% (inactive) | 70.1% (inactive)
COc1cc(Br)c(OC)cc1Br | 101% (inactive) | 76% (inactive) | 110% (inactive) | 60.4% (inactive) | 140% (inactive) | 92.4% (inactive) | 85.2% (inactive) | 88.7% (inactive) | 116% (inactive) | 98.3% (inactive)
COc1cc(-c2csc(NC(=O)Nc3ccc(Cl)cc3Cl)n2)cc(OC)c1OC | 62.7% (inactive) | 46.6% (inactive) | 59.5% (inactive) | 34.6% (inactive) | 54.6% (inactive) | 30.3% (inactive) | 37.8% (inactive) | 34.8% (inactive) | 33.3% (inactive) | 33.4% (inactive)
O=[N+]([O-])c1c(S(=O)(=O)O)cc2cc(S(=O)(=O)O)ccc2c1[N+](=O)[O-] | 107% (inactive) | 101% (inactive) | 101% (inactive) | 76.5% (inactive) | 93% (inactive) | 98.8% (inactive) | 93.8% (inactive) | 106% (inactive) | 107% (inactive) | 93.8% (inactive)
Cc1ccc2c(c1)ncn2-c1ncnc2c1CC(C)c1ccccc1N2C (stereo not given) | 32.7% (inactive) | 40.8% (inactive) | 21.2% (inactive) | 26.9% (inactive) | 8.21% (active) | 20.2% (inactive) | 19.6% (inactive) | -11.7% (active) | 13.3% (inactive) | 12% (inactive)
CSc1ccccc1C#C/C=C\C#Cc1ccccc1N1CCCC1=O | 35.4% (inactive) | 55.3% (inactive) | 72.1% (inactive) | 23.3% (inactive) | 83.1% (inactive) | 57.9% (inactive) | 70.2% (inactive) | 55.3% (inactive) | 23.6% (inactive) | 27.4% (inactive)
CSc1nc(-c2cc3ccccc3o2)cc(-c2ccc(Cl)cc2)c1C#N | 23.8% (inactive) | 73.7% (inactive) | 36.8% (inactive) | -18.2% (active) | 54.7% (inactive) | -63% (active) | 48% (inactive) | 81.9% (inactive) | 86.8% (inactive) | 94.5% (inactive)
O=C(NCCc1c[nH]c2ccccc12)C1Cc2ccccc2CN1C(=O)c1ccco1 (stereo not given) | 69.5% (inactive) | 102% (inactive) | 111% (inactive) | 53.5% (inactive) | 110% (inactive) | 96.6% (inactive) | 107% (inactive) | 107% (inactive) | 81.2% (inactive) | 77.1% (inactive)
CC/C=C\C/C=C\C[C@H](O)C/C=C1/C(=O)C=C[C@H]1C/C=C\CCC(=O)OC | 65.6% [8.25 µM] (inactive) | 39% [8.25 µM] (inactive) | 1.16% [8.25 µM] (active) | 48.1% [8.25 µM] (inactive) | 58.7% [8.25 µM] (inactive) | 26.9% [8.25 µM] (inactive) | 55.3% [8.25 µM] (inactive) | 107% [8.25 µM] (inactive) | -1.3% [8.25 µM] (active) | 32.7% [8.25 µM] (inactive)
C=C1C(=O)O[C@H]2[C@H]1CC/C(COC(=O)NCCc1ccc(OC)cc1)=C\CC[C@@]1(C)O[C@@H]21 | 63.4% (inactive) | 53.3% (inactive) | 11.7% (inactive) | -82.8% (active) | -7.32% (active) | -6.86% (active) | -2.71% (active) | 62% (inactive) | 3.44% (active) | 2.83% (active)
Nc1nc(-c2cc3ccccc3o2)cc(=O)c(=O)[nH]1 | 98.9% (inactive) | 99.7% (inactive) | 106% (inactive) | 110% (inactive) | 103% (inactive) | 94.3% (inactive) | 91.9% (inactive) | 99.2% (inactive) | 84.2% (inactive) | 96.6% (inactive)
CCN(CC)S(=O)(=O)c1ccc2[nH]c(=O)cc(C(=O)Nc3ccc(OC)cc3OC)c2c1 | 88.8% (inactive) | 166% (inactive) | 108% (inactive) | 108% (inactive) | 115% (inactive) | 103% (inactive) | 120% (inactive) | 146% (inactive) | 92.6% (inactive) | 99.7% (inactive)
CCOc1ccc(/C=C/C=N/NC(N)=S)cc1 | 108% (inactive) | 95.5% (inactive) | 80.4% (inactive) | 38.3% (inactive) | 74.1% (inactive) | 80.2% (inactive) | 83.9% (inactive) | 77.7% (inactive) | 62.6% (inactive) | 35.8% (inactive)
Cc1ccnc2nc(C(=O)OCC(=O)Nc3ccc(-c4ccccc4)cc3)nn12 | 77.3% (inactive) | 104% (inactive) | 102% (inactive) | 62.8% (inactive) | 118% (inactive) | 107% (inactive) | 91% (inactive) | 105% (inactive) | 91.6% (inactive) | 65% (inactive)
COc1ccc2c(c1)C=CC(C#N)N2C(=O)c1ccccc1 (stereo not given) | 67.4% (inactive) | 49.8% (inactive) | 38.4% (inactive) | 53% (inactive) | 70.9% (inactive) | 33.9% (inactive) | 23.6% (inactive) | -5.22% (active) | 15.2% (inactive) | 11.9% (inactive)
Cc1c(C(=O)NCc2ccccc2)[n+](=O)c2cc(F)ccc2n1[O-] | 40.8% (inactive) | 114% (inactive) | 103% (inactive) | 39.4% (inactive) | 138% (inactive) | 102% (inactive) | 79.7% (inactive) | 101% (inactive) | 52.5% (inactive) | 130% (inactive)
CCCCNc1nnc(-c2cc(-c3cc4ccccc4o3)nn2-c2ccccc2)o1 | 90.6% (inactive) | 99.4% (inactive) | 93.6% (inactive) | 71.3% (inactive) | 104% (inactive) | 85.9% (inactive) | 97.4% (inactive) | 86.5% (inactive) | 80% (inactive) | 68.8% (inactive)
